Where a name gives a salt, the structure may show the parent alone. In all, about 5,800 compounds went through this assay and about 620 (11%) showed activity. What follows is part of a selection rich in actives, with near analogues and random picks from the rest. Unmarked numbers belong to inactive results.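 Rule for the calls: active = score above a cut-off or among the top three wells of a plate; in these data no inactive exceeds 0.85.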
Test system: primary human hepatic stellate cells (donor 1)
Experiment: scaled lipid accumulation score (0 = DMSO-like, 1 = nortriptyline-like); higher = stronger HSC inactivation (lipid re-accumulation), active = hit call of the paper
Conditions: 48 h
Experimental: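 Primary lipid accumulation screen in primary human hepatic stellate cell myofibroblasts (donor 1, passage 8) in 384-well plates. 100 nL of library compound was pin-transferred into 30 µL medium in duplicate, and cells were treated for 48 h. The 'Scaled' score combines distance from plate baseline, toxicity and reproducibility penalties, and is normalised to nortriptyline (positive) and DMSO (negative) controls on each plate. A hit is defined as scaled >0.85 or among the top 3 wells per plate.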

[1] = library stock concentration: 3.33 mM
[2] = library stock concentration: 80 uM
[3] = library stock concentration: 400 uM
[4] = library stock concentration: 2 mM
[5] = library stock concentration: 10 mM
[6] = library stock concentration: 1 mM

`NC(N)=NCCNS(=O)(=O)c1cccc2cnccc12` [HA 1004, Dihydrochloride] was tested, and the “scaled lipid accumulation score” value [1] was no more than 0.
`O=S(=O)(NCCNC/C=C/c1ccc(Br)cc1)c1cccc2cnccc12` [H-89, Dihydrochloride] was tested, and the “scaled lipid accumulation score” value [1] was no more than 0.
For `O=S(=O)(NCCNC/C=C/c1ccc(Br)cc1)c1cccc2cnccc12` [listing 1 of 2 here], the “scaled lipid accumulation score” value [2] was no more than 0, the “scaled lipid accumulation score” value [3] was no more than 0 and the “scaled lipid accumulation score” value [4] was 0.134.
With `O=S(=O)(NCCNCC=Cc1ccc(Br)cc1)c1cccc2cnccc12` the “scaled lipid accumulation score” value [1] was 0.01 and the “scaled lipid accumulation score” value [5] was 0.542.
`O=S(=O)(NCCNC/C=C/c1ccc(Br)cc1)c1cccc2cnccc12` [listing 2 of 2 here] was tested, and the “scaled lipid accumulation score” value [5] was 0.989 (active).
In the case of `CNCCNS(=O)(=O)c1cccc2cnccc12` [H-8, Dihydrochloride], the “scaled lipid accumulation score” value [1] is reported as no more than 0.
With `CNCCNS(=O)(=O)c1cccc2cnccc12` [H-8 dihydrochloride] the “scaled lipid accumulation score” value [5] was 0.048.
`NC(N)=NCCNS(=O)(=O)c1cccc2cnccc12` was tested, and the “scaled lipid accumulation score” value (library stock concentration: 17 mM) was 0.047.
With `Cl.Cl.O=S(=O)(NCCNC/C=C/c1ccc(Br)cc1)c1cccc2cnccc12` [H 89 dihydrochloride] the “scaled lipid accumulation score” value [5] was 1.26 (active).
In the case of `CCCCCC(=O)CC[C@H]1[C@H](O)CC(=O)[C@@H]1C/C=C\CCCC(=O)O` [13,14-dihydro-15-keto Prostaglandin E2], the “scaled lipid accumulation score” value [6] is reported as no more than 0.
With `O=C1NC(=O)c2cc(Nc3ccc(F)cc3)c(Nc3ccc(F)cc3)cc21` the “scaled lipid accumulation score” value [5] was no more than 0.
With `CC1=C(C(=O)OCCN(Cc2ccccc2)c2ccccc2)C(c2cccc([N+](=O)[O-])c2)C(P2(=O)OCC(C)(C)CO2)=C(C)N1` (stereo unspecified) [Efonidipine hydrochloride monoethanolate] the “scaled lipid accumulation score” value [5] was no more than 0.
With `COc1ccccc1CNC1CCCNC1c1ccccc1` (stereo unspecified) the “scaled lipid accumulation score” value [5] was 0.474.
In the case of `CCCCC[C@H](O)/C=C/C=C\C=C\C=C\[C@@H](O)[C@@H](O)CCCC(=O)O` [Lipoxin A4], the “scaled lipid accumulation score” value (library stock concentration: 100 uM) is reported as no more than -0.021.
For `CC(C)N(CCCNC(=O)Nc1ccc(C(C)(C)C)cc1)C[C@H]1O[C@@H](n2cc(Br)c3c(N)ncnc32)[C@H](O)[C@@H]1O` [listing 1 of 2 here], the “scaled lipid accumulation score” value [1] was 0.805.
`CC(C)N(CCCNC(=O)Nc1ccc(C(C)(C)C)cc1)C[C@H]1O[C@@H](n2ccc3c(N)ncnc32)[C@H](O)[C@@H]1O` was tested, and the “scaled lipid accumulation score” value [1] was 0.204 and the “scaled lipid accumulation score” value [5] was 0.636.
`CC(C)N(CCCNC(=O)Nc1ccc(C(C)(C)C)cc1)C[C@H]1O[C@@H](n2cc(Br)c3c(N)ncnc32)[C@H](O)[C@@H]1O` [listing 2 of 2 here] was tested, and the “scaled lipid accumulation score” value [5] was 1.12 (active).
For `CCCCCCCC/C=C/CCCCCCCC(=O)Nc1c(C(C)C)cccc1C(C)C` [Oleic Acid-2,6-diisopropylanilide], the “scaled lipid accumulation score” value [6] was no more than 0.
In the case of `CCCCCCCCCCCCCCCCC(=O)NCCO` [Heptadecanoyl Ethanolamide], the “scaled lipid accumulation score” value [6] is reported as no more than 0.
In the case of `C[C@@H](Oc1cc(-n2cnc3ccc(CN4CCN(C)CC4)cc32)sc1C(N)=O)c1ccccc1C(F)(F)F` [listing 1 of 3 here], the “scaled lipid accumulation score” value [4] is reported as 0.915 (active) and the “scaled lipid accumulation score” value [5] is reported as 1.2 (active).
In the case of `C[C@@H](Oc1cc(-n2cnc3ccc(CN4CCN(C)CC4)cc32)sc1C(N)=O)c1ccccc1C(F)(F)F` [listing 2 of 3 here], the “scaled lipid accumulation score” value [2] is reported as no more than 0, the “scaled lipid accumulation score” value [3] is reported as 0.039 and the “scaled lipid accumulation score” value [5] is reported as 0.788.
With `C[C@@H](Oc1cc(-n2cnc3ccc(CN4CCN(C)CC4)cc32)sc1C(N)=O)c1ccccc1C(F)(F)F` [listing 3 of 3 here] the “scaled lipid accumulation score” value [1] was 1.22 (active).
`COc1cc2ncn(-c3cc(OCc4ccccc4S(C)(=O)=O)c(C#N)s3)c2cc1OC` [IKK-3 Inhibitor IX] was tested, and the “scaled lipid accumulation score” value [1] was no more than 0.
`CC(C)c1cc(C(=O)N2Cc3ccc(CN4CCN(C)CC4)cc3C2)c(O)cc1O` was tested, and the “scaled lipid accumulation score” value [1] was 0.544 and the “scaled lipid accumulation score” value [5] was 0.828.
With `COc1cc2ncn(-c3cc(OCc4ccccc4C(F)(F)F)c(C(N)=O)s3)c2cc1OC` [listing 1 of 2 here] the “scaled lipid accumulation score” value [2] was no more than 0, the “scaled lipid accumulation score” value [3] was no more than 0 and the “scaled lipid accumulation score” value [4] was no more than 0. For the same compound, the “scaled lipid accumulation score” value [5] was 0.764.
`COc1cc2ncn(-c3cc(OCc4ccccc4C(F)(F)F)c(C(N)=O)s3)c2cc1OC` [listing 2 of 2 here] was tested, and the “scaled lipid accumulation score” value [5] was 0.992 (active).
In the case of `O=C1N(c2ccccc2)c2ccccc2C1(Cc1ccncc1)Cc1ccncc1` [Linopirdine dihydrochloride], the “scaled lipid accumulation score” value [5] is reported as no more than -0.001.
`O=C1N(c2ccccc2)c2ccccc2C1(Cc1ccncc1)Cc1ccncc1` [Linopirdine] was tested, and the “scaled lipid accumulation score” value [5] was no more than -0.051.
With `O=C1N(c2ccccc2)c2ccccc2C1(Cc1ccncc1)Cc1ccncc1` the “scaled lipid accumulation score” value [5] was no more than 0.
In the case of `O=C(O)c1ccc(-c2ccc3cc(O)c(C45CC6CC(CC(C6)C4)C5)cc3c2)cc1`, the “scaled lipid accumulation score” value [5] is reported as 0.021.
For `CC[C@H]1OC(=O)[C@H](C)C(=O)[C@H](C)[C@@H](O[C@@H]2O[C@H](C)C[C@H](N(C)C)[C@H]2O)[C@](C)(OC)C[C@@H](C)C(=O)[C@H](C)[C@H]2N(CCCCn3cnc(-c4cccnc4)c3)C(=O)O[C@]12C` [Telithromycin], the “scaled lipid accumulation score” value [5] was no more than -0.027.
`CC[C@H]1OC(=O)[C@H](C)C(=O)[C@H](C)[C@@H](O[C@@H]2O[C@H](C)C[C@H](N(C)C)[C@H]2O)[C@](C)(OC)C[C@@H](C)C(=O)[C@H](C)[C@H]2N(CCCCn3cnc(-c4cccnc4)c3)C(=O)O[C@]12C` was tested, and the “scaled lipid accumulation score” value [5] was 0.448.
`CCCCC[C@H](O)/C=C/[C@H]1C=CC(=O)[C@H]1C/C=C\CCCC(=O)O` [8-iso Prostaglandin A2] was tested, and the “scaled lipid accumulation score” value [6] was no more than 0.
With `CCCCCCCCCCCCCC(=O)N[C@H](CO)[C@H](O)c1ccc([N+](=O)[O-])cc1` the “scaled lipid accumulation score” value [6] was 0.012.
In the case of `CC(C)C[C@@H](/C=C/S(C)(=O)=O)NC(=O)[C@H](CC(C)C)NC(=O)[C@H](CC(C)C)NC(=O)OCc1ccccc1`, the “scaled lipid accumulation score” value (library stock concentration: 9.1 mM) is reported as 0.738.

Source: the supplement of paper PMC9135407
